# Of roughly 7,900 targets only a part is listed; those with a hit were picked by preference. About 0.6% of all pairs of compound and target were hits. Unmarked numbers belong to inactive results.
# How the values were obtained:
# Test in all cases: log2 fold change, soluble protein after heating vs DMSO (PISA); higher = thermal stabilisation; K562 cells, 10 uM, 30 min; active = over 0.2 and 3.5 SD of the protein, either way, in both replicates (recomputed)
# [1] = compound: C1=CC=C(C=C1)[C@H](COC2=CC3=C(C=C2)NC(=O)N3)NC(=O)C4=CC=CN(C4=O)CC5=CC(=C(C=C5)F)F
# Outline: (§1)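 Quantification of soluble protein used TMTpro 16plex LC-MS/MS, with channel sums equalised. Samples were the supernatant after 21,000xg for 90 min of pooled aliquots from K562 cells (2×10^6 cells/mL) treated with 10 μM compound for 30 min, heated for 3 min over 48°C-58°C, and extracted in PBS with 0.5% NP-40 at 4°C. Values, from duplicates, describe thermal stability against control samples on a log2 fold-change scale.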
# [2] = compound: CC1=C(SC2=C1C(=N[C@H](C3=NN=C(N32)C)CC(=O)N)C4=CC=C(C=C4)Cl)C
# Outline: as §1
# [3] = compound: CC1=C2C(=CC=C1)N=C(N(C2=O)C3=CC=CC=C3C)CN4C=NC5=C(N=CN=C54)N
# Outline: as §1
# [4] = compound: Cc1sc2c(c1C)C(c1ccc(Cl)cc1)=N[C@@H](CC(=O)OC(C)(C)C)c1nnc(C)n1-2
# Outline: as §1
# [5] = compound: c1ccc([C@@H]2C[C@H]2NC2CCNCC2)cc1
# Outline: as §1
# UniProt Q2TAA5, sequence (Q2TAA5 whole entry, looked up): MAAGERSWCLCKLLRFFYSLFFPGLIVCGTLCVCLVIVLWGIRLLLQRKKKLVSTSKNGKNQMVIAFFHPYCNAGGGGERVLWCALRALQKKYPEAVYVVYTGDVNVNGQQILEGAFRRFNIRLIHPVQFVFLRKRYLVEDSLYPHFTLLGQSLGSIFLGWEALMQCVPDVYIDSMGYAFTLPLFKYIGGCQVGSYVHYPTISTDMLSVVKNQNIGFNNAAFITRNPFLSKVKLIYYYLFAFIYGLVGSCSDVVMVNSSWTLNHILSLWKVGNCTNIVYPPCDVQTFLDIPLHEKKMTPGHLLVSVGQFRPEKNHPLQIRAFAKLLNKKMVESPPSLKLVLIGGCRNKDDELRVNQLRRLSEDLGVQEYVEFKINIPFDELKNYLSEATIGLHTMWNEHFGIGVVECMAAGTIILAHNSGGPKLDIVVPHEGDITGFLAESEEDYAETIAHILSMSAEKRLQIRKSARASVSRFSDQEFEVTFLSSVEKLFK
# UniProt P00966, sequence (P00966 whole entry, looked up): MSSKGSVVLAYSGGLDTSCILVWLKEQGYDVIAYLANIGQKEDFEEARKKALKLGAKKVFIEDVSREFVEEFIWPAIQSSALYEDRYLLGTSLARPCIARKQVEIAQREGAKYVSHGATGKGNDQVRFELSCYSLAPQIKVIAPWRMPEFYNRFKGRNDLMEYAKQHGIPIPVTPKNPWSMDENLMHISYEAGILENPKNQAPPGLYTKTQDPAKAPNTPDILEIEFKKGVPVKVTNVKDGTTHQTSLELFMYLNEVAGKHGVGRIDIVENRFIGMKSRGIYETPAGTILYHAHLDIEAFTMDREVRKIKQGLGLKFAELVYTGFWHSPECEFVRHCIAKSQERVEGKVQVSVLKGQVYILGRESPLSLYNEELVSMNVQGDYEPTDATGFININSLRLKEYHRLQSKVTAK
# UniProt Q9Y2Y0, sequence (Q9Y2Y0 whole entry, looked up): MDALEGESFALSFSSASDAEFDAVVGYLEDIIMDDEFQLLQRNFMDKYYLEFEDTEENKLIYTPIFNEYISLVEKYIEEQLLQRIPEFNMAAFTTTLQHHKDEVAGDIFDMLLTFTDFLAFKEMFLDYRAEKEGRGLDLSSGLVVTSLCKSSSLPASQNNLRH
# UniProt P30837, sequence (P30837 whole entry, looked up): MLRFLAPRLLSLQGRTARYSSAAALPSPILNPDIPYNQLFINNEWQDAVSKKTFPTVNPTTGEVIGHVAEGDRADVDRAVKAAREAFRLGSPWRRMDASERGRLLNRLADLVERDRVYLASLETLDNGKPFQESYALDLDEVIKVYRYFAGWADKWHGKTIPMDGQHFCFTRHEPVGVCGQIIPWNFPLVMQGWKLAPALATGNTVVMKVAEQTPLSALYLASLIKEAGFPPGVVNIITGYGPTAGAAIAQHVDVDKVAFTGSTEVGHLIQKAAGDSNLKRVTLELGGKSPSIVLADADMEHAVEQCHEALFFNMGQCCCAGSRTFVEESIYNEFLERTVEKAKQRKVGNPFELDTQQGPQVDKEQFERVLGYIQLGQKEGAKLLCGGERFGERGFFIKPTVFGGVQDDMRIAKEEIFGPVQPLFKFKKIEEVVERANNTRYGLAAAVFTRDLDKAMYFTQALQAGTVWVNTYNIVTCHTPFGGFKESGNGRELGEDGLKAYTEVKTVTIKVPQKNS
# UniProt Q8N6S5, sequence (Q8N6S5 whole entry, looked up): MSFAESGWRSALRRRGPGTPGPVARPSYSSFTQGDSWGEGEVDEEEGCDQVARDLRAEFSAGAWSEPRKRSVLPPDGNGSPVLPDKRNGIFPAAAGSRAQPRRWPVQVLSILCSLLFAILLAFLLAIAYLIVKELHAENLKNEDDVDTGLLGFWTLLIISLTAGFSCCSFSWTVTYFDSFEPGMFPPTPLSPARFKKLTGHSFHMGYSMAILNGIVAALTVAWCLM
# UniProt O95782, sequence (O95782 whole entry, looked up): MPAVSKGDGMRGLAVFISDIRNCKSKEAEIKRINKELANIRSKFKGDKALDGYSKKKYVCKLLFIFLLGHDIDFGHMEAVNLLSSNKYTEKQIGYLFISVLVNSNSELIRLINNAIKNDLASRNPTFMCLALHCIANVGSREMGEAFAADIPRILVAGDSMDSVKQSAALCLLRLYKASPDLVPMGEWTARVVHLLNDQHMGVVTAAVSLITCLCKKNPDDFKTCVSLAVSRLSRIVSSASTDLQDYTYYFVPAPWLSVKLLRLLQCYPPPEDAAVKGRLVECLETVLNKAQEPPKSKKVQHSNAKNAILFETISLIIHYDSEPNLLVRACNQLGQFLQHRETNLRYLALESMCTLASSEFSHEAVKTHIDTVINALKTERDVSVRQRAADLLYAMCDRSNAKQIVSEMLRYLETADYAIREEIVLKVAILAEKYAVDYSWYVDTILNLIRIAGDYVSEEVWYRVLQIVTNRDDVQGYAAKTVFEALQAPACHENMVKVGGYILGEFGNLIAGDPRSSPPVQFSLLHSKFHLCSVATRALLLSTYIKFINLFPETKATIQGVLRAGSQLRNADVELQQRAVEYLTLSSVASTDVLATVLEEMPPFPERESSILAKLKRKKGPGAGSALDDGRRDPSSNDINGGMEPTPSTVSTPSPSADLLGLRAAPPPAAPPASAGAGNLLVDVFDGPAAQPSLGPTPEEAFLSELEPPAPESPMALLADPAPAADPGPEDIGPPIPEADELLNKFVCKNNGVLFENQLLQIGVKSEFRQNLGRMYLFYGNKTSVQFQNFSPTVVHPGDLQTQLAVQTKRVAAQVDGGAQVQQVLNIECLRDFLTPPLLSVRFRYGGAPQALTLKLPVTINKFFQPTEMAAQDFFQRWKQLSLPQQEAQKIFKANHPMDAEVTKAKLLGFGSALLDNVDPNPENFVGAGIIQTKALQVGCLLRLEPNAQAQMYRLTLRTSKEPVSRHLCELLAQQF
# UniProt Q16864, sequence (Q16864 whole entry, looked up): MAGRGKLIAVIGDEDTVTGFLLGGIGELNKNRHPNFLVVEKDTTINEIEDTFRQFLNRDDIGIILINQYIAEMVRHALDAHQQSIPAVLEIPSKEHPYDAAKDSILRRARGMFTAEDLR
# UniProt P02749, sequence (P02749 whole entry, looked up): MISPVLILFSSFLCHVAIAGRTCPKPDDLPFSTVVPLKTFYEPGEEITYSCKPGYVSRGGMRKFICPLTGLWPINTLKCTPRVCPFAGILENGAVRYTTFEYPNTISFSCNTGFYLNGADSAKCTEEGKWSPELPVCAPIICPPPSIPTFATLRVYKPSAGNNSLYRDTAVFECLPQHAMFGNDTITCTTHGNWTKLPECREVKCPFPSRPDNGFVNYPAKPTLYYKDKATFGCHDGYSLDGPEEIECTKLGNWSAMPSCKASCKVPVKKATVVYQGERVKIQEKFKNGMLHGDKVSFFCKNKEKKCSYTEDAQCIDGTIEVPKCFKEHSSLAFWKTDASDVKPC
# UniProt Q93050, sequence (Q93050 whole entry, looked up): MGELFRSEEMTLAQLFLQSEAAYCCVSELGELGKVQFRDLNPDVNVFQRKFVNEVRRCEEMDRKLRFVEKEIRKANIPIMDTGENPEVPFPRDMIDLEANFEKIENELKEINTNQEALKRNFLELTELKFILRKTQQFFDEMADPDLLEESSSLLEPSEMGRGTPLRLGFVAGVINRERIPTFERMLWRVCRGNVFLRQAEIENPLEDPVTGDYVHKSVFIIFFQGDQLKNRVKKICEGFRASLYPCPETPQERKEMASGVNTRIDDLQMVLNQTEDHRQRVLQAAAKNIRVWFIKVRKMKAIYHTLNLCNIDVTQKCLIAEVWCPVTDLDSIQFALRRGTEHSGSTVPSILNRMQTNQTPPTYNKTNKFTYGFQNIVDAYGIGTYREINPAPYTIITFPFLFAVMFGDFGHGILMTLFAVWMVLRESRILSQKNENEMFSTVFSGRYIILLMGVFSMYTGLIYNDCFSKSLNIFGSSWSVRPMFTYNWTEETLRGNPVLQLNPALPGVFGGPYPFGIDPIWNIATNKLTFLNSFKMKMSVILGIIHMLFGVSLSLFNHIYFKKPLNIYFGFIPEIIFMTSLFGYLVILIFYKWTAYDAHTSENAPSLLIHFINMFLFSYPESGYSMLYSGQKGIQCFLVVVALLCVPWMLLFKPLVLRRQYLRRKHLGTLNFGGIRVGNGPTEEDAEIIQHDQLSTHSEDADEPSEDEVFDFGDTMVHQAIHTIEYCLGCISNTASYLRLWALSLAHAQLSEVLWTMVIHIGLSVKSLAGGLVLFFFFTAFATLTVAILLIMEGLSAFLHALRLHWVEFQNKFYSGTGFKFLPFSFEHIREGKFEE
# UniProt P56211, sequence (P56211 whole entry, looked up): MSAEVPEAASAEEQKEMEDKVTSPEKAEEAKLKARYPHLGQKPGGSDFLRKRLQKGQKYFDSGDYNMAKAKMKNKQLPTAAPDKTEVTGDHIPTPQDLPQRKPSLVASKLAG
# UniProt Q4G176, sequence (Q4G176 whole entry, looked up): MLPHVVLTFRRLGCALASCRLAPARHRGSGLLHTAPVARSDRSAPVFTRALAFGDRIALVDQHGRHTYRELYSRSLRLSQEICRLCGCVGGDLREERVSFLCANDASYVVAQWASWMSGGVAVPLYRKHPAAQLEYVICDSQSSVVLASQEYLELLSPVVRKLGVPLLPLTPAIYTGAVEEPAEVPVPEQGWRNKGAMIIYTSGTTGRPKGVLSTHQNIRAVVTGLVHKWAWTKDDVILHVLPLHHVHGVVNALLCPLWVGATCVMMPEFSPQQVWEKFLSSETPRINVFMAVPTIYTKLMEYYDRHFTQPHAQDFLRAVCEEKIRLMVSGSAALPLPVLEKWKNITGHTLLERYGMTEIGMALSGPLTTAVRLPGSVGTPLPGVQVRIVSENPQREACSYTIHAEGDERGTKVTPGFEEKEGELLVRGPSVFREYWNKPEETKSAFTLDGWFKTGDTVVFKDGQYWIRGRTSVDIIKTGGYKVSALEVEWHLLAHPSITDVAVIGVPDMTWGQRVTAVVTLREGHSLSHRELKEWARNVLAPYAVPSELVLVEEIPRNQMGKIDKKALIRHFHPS
# UniProt Q9UII2, sequence (Q9UII2 whole entry, looked up): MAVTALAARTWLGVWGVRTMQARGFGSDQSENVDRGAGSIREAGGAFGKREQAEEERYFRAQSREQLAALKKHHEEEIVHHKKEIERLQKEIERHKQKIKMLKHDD
Target,log2 fold change [1],log2 fold change [2],log2 fold change [3],log2 fold change [4],log2 fold change [5]
ARFRP1 (UniProt Q13795),0,-0.066,-0.03,-0.021,0.029
APOH (UniProt P02749),-0.265,-0.106,0.073,-0.051,0.199
ABHD17A isoform 2 (UniProt Q96GS6),0.029,0.079,0.122,-0.148,-0.012
AKR1C2 (UniProt P52895),0,-0.04,0.086,0.057,-0.011
AGRN (UniProt O00468),0.06,0.154,0.043,-0.038,0.028
ACTR1B (UniProt P42025),-0.049,0.105,0.034,0.028,-0.029
ATP6V1F isoform 2 (UniProt Q16864),0.015,-0.144,-0.138,-0.126,0.02
ALDH1B1 (UniProt P30837),0.037,0.064,0.013,-0.047,0.009
ALG11 (UniProt Q2TAA5),0.001,0.085,0.144,-0.051,-0.021
BST2 (UniProt Q10589),0.056,0.019,-0.012,0.068,0.055
ACSL5 isoform 3 (UniProt Q9ULC5),-0.024,0.043,0.101,0.057,-0.178
ATP6V1C1 (UniProt P21283),-0.011,0.004,0.05,-0.002,-0.039
ARL6IP6 (UniProt Q8N6S5),-0.003,0.113,0.08,0.164,0.118
AKAP8 (UniProt O43823),0.012,-0.03,0.105,-0.018,0.347 (active)
AIFM2 (UniProt Q9BRQ8),0.036,0.047,0.026,0.045,0
ACSF3 (UniProt Q4G176),0.037,0.086,0.12,-0.067,0.063
ATP13A3 (UniProt Q9H7F0),-0.038,0.008,0.016,0.018,-0.101
BID isoform 2 (UniProt P55957),-0.036,0.059,0.081,-0.076,-0.053
ARRDC1 (UniProt Q8N5I2),0.005,-0.462 (active),-0.062,-0.1,-0.037
AKAP8L (UniProt Q9ULX6),-0.011,-0.186,0.054,-0.047,0.043
AIP (UniProt O00170),-0.031,0.078,0.042,-0.004,-0.018
APH1A (UniProt Q96BI3),-0.015,0.009,-0.21,-0.08,-0.153
AUP1 (UniProt Q9Y679),-0.044,0.053,0.028,-0.074,-0.051
AP2A1 (UniProt O95782),-0.001,-0.021,-0.028,0.047,-0.005
AKT1 (UniProt P31749),-0.068,0.018,0.034,0.042,-0.072
ANKRD29 (UniProt Q8N6D5),-0.012,0.199,0.248,-0.029,-0.079
ARPP19 (UniProt P56211),0.003,0.021,-0.076,0.031,-0.007

Target,log2 fold change [1],log2 fold change [2],log2 fold change [3],log2 fold change [4],log2 fold change [5]
AGO1 (UniProt Q9UL18),-0.05,-0.066,-0.114,-0.016,0.05
ATP6V0A1 isoform 3 (UniProt Q93050),0.115,-0.07,0.005,-0.07,-0.149
AUH (UniProt Q13825),0.015,0.065,-0.116,-0.042,-0.001
ATP1B3 (UniProt P54709),0.012,0.042,0.001,0.002,0.006
ATP23 (UniProt Q9Y6H3),-0.023,-0.031,-0.009,-0.052,-0.053
ASS1 (UniProt P00966),-0.099,-0.036,0.032,-0.141,-0.146
BPHL (UniProt Q86WA6),-0.015,0.052,0.075,0.136,-0.065
ATG9A (UniProt Q7Z3C6),0.018,0.014,0.021,-0.028,-0.05
ARL2BP (UniProt Q9Y2Y0),-0.076,0,0.14,0.069,0.017
ARHGAP4 isoform 2 (UniProt P98171),0.211,-0.101,-0.069,-0.122,0.008
ARF4 (UniProt P18085),0,0.045,0.053,-0.082,-0.015
ATR (UniProt Q13535),-0.045,0.025,0.107,-0.022,-0.079
ATAD1 (UniProt Q8NBU5),0.016,0.055,0.063,-0.027,-0.02
ADD1 isoform 3 (UniProt P35611),0.01,-0.003,0,-0.014,0.024
ATP9B (UniProt O43861),-0.092,-0.001,0.055,-0.048,0.071
BCL9L (UniProt Q86UU0),0.001,-0.028,0.019,0.051,0.05
BCCIP (UniProt Q9P287),-0.044,-0.018,0,-0.037,-0.062
ALDH2 (UniProt P05091),0.009,0.065,0.032,-0.043,-0.001
BLVRB (UniProt P30043),-0.029,0.027,-0.01,-0.006,0.013
ALDH18A1 (UniProt P54886),-0.107,-0.038,0.028,0.018,0.02
ACADVL isoform 3 (UniProt P49748),0.019,0.05,0.009,-0.011,-0.018
ARFGAP2 (UniProt Q8N6H7),-0.006,0.039,0.086,-0.033,0.006
AK6 (UniProt Q9Y3D8),-0.043,0.042,0.2,-0.014,-0.008
ATP5IF1 (UniProt Q9UII2),0.016,-0.087,-0.031,-0.013,-0.079
BZW2 (UniProt Q9Y6E2),-0.069,0.042,0.025,-0.033,-0.014
AFDN isoform 5 (UniProt P55196),-0.04,0.055,0.069,-0.018,-0.023

# Reference: the supplement of paper PMC10849652
